Sampled rows, rich in hits. Any-hit rate of the full collection: about 1.9%.
Epigenetic reg: derepresses silenced GFP reporter in murine cells; murine LDR cells, GFP reporter derepression, 30 h; Potency, µM (series often up to 53.9 µM), inactives show at the highest dose GFP activation, actives largely listed as activators; hit rate 0.2% among 280,000; AID 1865; note: potency is the fitted concentration of half-maximal effect; % of control where 0% means no effect; nearly all actives have a fitted effect of over 60% in size
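Reporter derepression read as number of fluorescent GFP-positive objects, 20-120 um in size, counted by laser-scanning cytometer. Mouse LDR line with an epigenetically silenced CMV-GFP locus; compound incubation 30 h, 37 C.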
ClpP mod: qHTS Assay for Activators of ClpP; hit rate 1.9% among 340,000; purified B. subtilis ClpP, FRET peptide cleavage, 20 min; Potency, µM (series often up to 57.5 µM), without a hit: at the top dose activity change, negative = active; active = well fitted falling curve with a large enough effect; inconclusive = small, poorly fitted or top-dose-only effect; inactive = no such curve, though single readings can be large or run the other way; note: potency is the fitted concentration of half-maximal effect; the source files actives as falling curves though it sought activators and does not explain the sign; nearly all actives have a fitted effect of over 65% in size
Target sequence (P80244 whole entry, looked up): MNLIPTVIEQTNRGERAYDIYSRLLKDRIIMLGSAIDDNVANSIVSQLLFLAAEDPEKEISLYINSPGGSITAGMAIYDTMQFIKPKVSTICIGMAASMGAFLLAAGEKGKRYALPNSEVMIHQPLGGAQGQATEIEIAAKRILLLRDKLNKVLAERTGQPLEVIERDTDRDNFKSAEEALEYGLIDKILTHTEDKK
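FRET quenching reversal measured ClpP activation: 10 microg/mL B. subtilis ClpP at pH 8 with the FRET-FV decapeptide, read at 430 nm after 320 nm excitation. The 20-min minus 0-min signal was scaled between DMSO/no-enzyme wells and ADEP (5.8 microM final).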
PINK1 expr mod: PINK1 expression modulation; PINK1 immunofluorescence, high-content cytometry, 24 h; Potency, µM (top dose mostly 76.6 µM), inactives show at the top dose activation (PINK1 increase), hits mostly activators; hit rate 0.2% among 410,000; AID 624263; active = well fitted activation curve with a large enough effect; inconclusive = small, poorly fitted or top-dose-only effect; cell line not stated here; note: potency is the fitted concentration of half-maximal effect; % of control where 0% means no effect; nearly all actives have a fitted effect of over 65% in size
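PINK1 protein level read as immunofluorescence by microplate cytometer in a fixed, stained stable cell line after 24 h exposure to five compound concentrations, with CCCP as control.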
CXXC DNA block: inhibitors of human MLL CXXC domain-DNA interaction; Potency, µM (highest dose often 115 µM), for inactives: at the highest dose activity change, negative = inhibition, hits mostly inhibitors; hit rate 0.037% among 290,000; Q03164; AID 2662; MLL-CXXC / FITC-HOXA9 DNA fluorescence polarization; active = well fitted inhibition curve with a large enough effect in the polarisation, with a control signal flat, not every such curve was filed as active; inconclusive = small, poorly fitted or top-dose-only effect, or effect the other way, or a change in a side signal; inactive = no such curve, though single readings can be large or run the other way; the % refers to the polarisation; note: potency is the fitted concentration of half-maximal effect
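Purified MLL-CXXC (added from a 7 uM solution) was preincubated 5 min at ambient with pinned compounds in 50 mM Tris-HCl pH 7.5, 50 mM NaCl, 1 mM DTT, 0.05% BSA. Fluorescein-labeled HOX-A9 DNA (50 nM solution) followed, 30 min, then polarization read.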
Menin MLL FP TR: inhibitors of human menin-MLL interaction, mutant MLL peptide | Menin + Texas Red MLL mutant peptide, fluorescence polarization | Potency, µM (doses to about 61.6 µM), for the others: at the highest dose FP activity change, negative = inhibition, hits mostly inhibitors | hit rate 0.23% among 270,000 | AID 1768; active = well fitted inhibition curve with a large enough effect in the polarisation, with a control signal flat, not every such curve was filed as active; inconclusive = small, poorly fitted or top-dose-only effect, or effect the other way, or a change in a side signal; inactive = no such curve, though single readings can be large or run the other way; the % refers to the polarisation; note: potency is the fitted concentration of half-maximal effect; % of control where 0% means no effect
Target sequence (O00255 whole entry, looked up): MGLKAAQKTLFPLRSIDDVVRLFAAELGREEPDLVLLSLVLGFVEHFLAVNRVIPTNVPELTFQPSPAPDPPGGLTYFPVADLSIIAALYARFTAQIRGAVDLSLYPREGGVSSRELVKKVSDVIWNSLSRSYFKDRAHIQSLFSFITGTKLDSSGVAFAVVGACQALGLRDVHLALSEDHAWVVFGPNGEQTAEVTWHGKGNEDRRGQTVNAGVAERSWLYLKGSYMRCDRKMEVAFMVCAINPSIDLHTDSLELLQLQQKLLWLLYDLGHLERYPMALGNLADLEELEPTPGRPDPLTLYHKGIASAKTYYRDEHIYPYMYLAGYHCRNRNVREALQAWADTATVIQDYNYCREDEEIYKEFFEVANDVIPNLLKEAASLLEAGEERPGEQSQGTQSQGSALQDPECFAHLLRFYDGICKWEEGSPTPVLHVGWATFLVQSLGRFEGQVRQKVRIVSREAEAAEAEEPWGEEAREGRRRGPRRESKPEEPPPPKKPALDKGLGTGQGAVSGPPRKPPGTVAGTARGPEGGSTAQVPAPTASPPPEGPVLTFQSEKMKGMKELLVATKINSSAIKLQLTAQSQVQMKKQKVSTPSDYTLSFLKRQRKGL
Menin MLL FP FL: menin-MLL binding inhibition, fluorescein peptide; Fluorescence polarization, fluorescein-MLL peptide displacement from menin; FP activity change, % at 61.4 µM; 290,000 tested, under 10 active; AID 1766; active = well fitted curve in the direction sought with a large enough effect in the polarisation, not every such curve was filed as active; inconclusive = small, poorly fitted or top-dose-only effect, or effect the other way, or a change in a side signal; inactive = no such curve, though single readings can be large or run the other way; the % refers to the polarisation; note: % of control where 0% means no effect
MLL CXXC Fl: disrupts human MLL CXXC domain binding to DNA; shares compounds with CXXC DNA block; MLL CXXC-DNA binding, fluorescein FP; Potency, µM (titrated, usually from 345 µM), for inactives: top-dose activity change, negative = inhibition, hits mostly inhibitors; hit rate 70% among 200; AID 624160; note: potency is the fitted concentration of half-maximal effect; nearly all actives have a fitted effect of over 80% in size
MLL CXXC FP-TR: MLL CXXC-DNA interaction inhibition, Texas Red FP | shares compounds with CXXC DNA block | MLL CXXC-DNA binding, Texas Red fluorescence polarization | Potency, µM (titrated, usually from 345 µM), inactives show at the highest dose activity change, negative = inhibition, usual class: inhibitors | hit rate 40% among 200; note: potency is the fitted concentration of half-maximal effect; % is set by controls: 0 for no effect and ±100 for the full control effect; nearly all actives have a fitted effect of over 75% in size
MLL CXXC TRF: disrupts human MLL CXXC domain binding to DNA by HTRF. AID 624162. Potency, µM (highest dose often 172 µM), for inactives: at the top dose activity change, negative = inhibition, usual class: inhibitors. shares compounds with CXXC DNA block. MLL CXXC-DNA binding, HTRF, biochemical. hit rate 30% among 210; note: % is set by controls: 0 for no effect and ±100 for the full control effect; nearly all actives have a fitted effect of over 80% in size
* marks the source's active call; other numbers are inactive results; i = inactive; ? = inconclusive; . = not tested or not shown; [ ] = dose if it differs, or a comment. Unless noted, calls come from the whole dose curve; as a rule, active = well fitted curve in the direction sought with a large enough effect; inconclusive = small, poorly fitted or top-dose-only effect, or another doubt; inactive = no such curve, though single readings can be large; an effect the other way counts as inactive or inconclusive.

SMILES | Epigenetic reg | ClpP mod | PINK1 expr mod | CXXC DNA block | Menin MLL FP TR | Menin MLL FP FL | MLL CXXC Fl | MLL CXXC FP-TR | MLL CXXC TRF
CCOC(=O)/C(=C/C=C1\Sc2cc(OCC)c(OCC)cc2N1CC)C(C)=O | 22µM* | . | ? | ? | -23% | ? | 0.56µM* | ? | 61%
O=C(CC(C(=O)N1CCc2ccccc21)n1ccnc1)N1CCc2ccccc2C1 (stereo unspecified) | -1% | -4% | 5%[38.3 µM] | 32µM* | -23% | 4 | ? | 10% | 2%
Nc1cc(C(=O)O)c(N)c2c1C(=O)c1ccccc1C2=O | -2% | 1% | 0% | 32µM* | . | ? | 113µM* | 40µM* | 150%
CSC1=C(C#N)C(=O)NC(c2ccccc2O)S1 (stereo unspecified) | 0% | -9% | 1% | 13µM* | . | 4 | 80µM* | 44% | ?
Cc1ccc(S(=O)(=O)N2CCN(c3nc(-c4cccs4)nc4ncccc34)CC2)cc1 | . | ? | 0% | . | . | . | . | . | .
Fc1ccc(N2C(=S)SC(=Nc3ccccc3)C2=Nc2ccccc2)cc1 | . | -4% | 3% | . | . | . | . | . | .
CCOc1ccc(NC(=O)c2ccc3c(c2)c(C)c(C)n3Cc2ccc(F)cc2)cc1 | -3% | ? | 9% | . | . | . | . | . | .
O=C(Nc1cc(C(=O)Nc2ccc(S(=O)(=O)O)cc2S(=O)(=O)O)cc(C(=O)Nc2ccc(S(=O)(=O)O)cc2S(=O)(=O)O)c1)Nc1cc(C(=O)Nc2ccc(S(=O)(=O)O)cc2S(=O)(=O)O)cc(C(=O)Nc2ccc(S(=O)(=O)O)cc2S(=O)(=O)O)c1 | -1% | -4% | 2% | 3.5µM* | ? | ? | 4.5µM* | 11µM* | 3.1µM*
Cc1cccc(-n2c(C)cc(C=C3C(=O)c4ccccc4C3=O)c2C)c1 | 14% | -2% | . | 32µM* | ? | ? | 142µM* | ? | 41%
O=C(Cn1nnc2ccccc21)N1CCCCC1 | 0% | 0% | 4% | 5% | 16% | 1 | . | . | .
COc1ccc2cc(Br)ccc2c1CC(=O)NCC1CCCO1 (stereo unspecified) | 0% | -2% | 0% | 32µM* | 3% | 1 | -1% | 30% | 29%
CC(C)Cc1nc(N2CCN(C(=O)Cc3ccccc3)CC2)c(C#N)c2c1COC(C)(C)C2 | -10% | . | . | -2% | -4% | -2 | . | . | .
Nc1c(C(=O)c2ccccc2)sc2snc(SCC(=O)c3ccccc3)c12 | 1% | 0% | 15% | ? | ? | ? | i | -5% | 11%
CCCCC1OC2(C)OC(=N)C1(C#N)C(C#N)(C#N)C2c1ccccc1 (stereo unspecified) | 1% | 32µM* | -2% | 22µM* | -27% | ? | 28µM* | ? | -5%
COc1ccc2c(C)cc(N3CCOCC3)nc2c1 | -1% | ? | 0% | 6% | 1% | -1 | . | . | .
O=C(CCS(=O)(=O)c1nc(-c2cccs2)cc(C(F)(F)F)n1)Nc1cccc(O)c1 | 5% | 4% | -1% | . | . | . | . | . | .
CCNc1ccc(/C=C/c2ccnc3ccccc23)cc1 | . | 1% | 3% | . | . | . | . | . | .
O=C(COC(=O)c1ccccc1OCc1cccc(Br)c1)Nc1ccc(Br)cc1 | . | -4% | 1% | . | . | . | . | . | .
O=C(C1CCCCC1)N1CCOc2ccc(CN3CCN(Cc4ccccn4)CC3)cc2C1 | . | . | 1% | . | . | . | . | . | .
Cc1ccc(C)c2c(C)ccnc12 | . | 5% | . | . | . | . | . | . | .
CCOC(=O)CCCCCCCCCCCCC1C=CCC1 (stereo unspecified) | 0% | . | 0% | . | 0% | 3 | . | . | .
Cc1ncc2c(c1CNC(=O)c1cncs1)CCN(C(=O)c1ccc(C(F)(F)F)cc1)C2 | . | . | 0% | . | . | . | . | . | .
N#CC(C#N)=C1C=C2C=C(N3CCCCC3)CCC2CC1 (stereo unspecified) | 7% | 2% | ? | ? | ? | . | 0.14µM* | 126µM* | 199%
Cc1nc(NC(=O)c2ccccc2)sc1Cc1ccc2c(c1)OCO2 | 5% | . | 2% | 13% | ? | 15 | . | . | .
O=c1nc2c(O)cccn2c2c1c(=O)[nH]c1ccccc12 | -1% | -5% | 16% | 32µM* | 0% | ? | 4µM* | ? | ?
CCn1c(/C=C/c2ccccc2C)nc2ccccc2c1=O | -1% | -1% | 3% | 9% | . | 0 | . | . | .
COc1ccc(C2OC34CCCCC3C(C#N)(C#N)C2(C#N)C(=N)O4)cc1 (stereo unspecified) | 0% | 11µM* | 0% | 28µM* | ? | ? | 142µM* | 113µM* | -3%
CCN(Cc1ccncc1)Cc1ccc2c(c1)CN(C(=O)c1ccccc1-n1cccn1)CCO2 | . | . | 0% | . | . | . | . | . | .
O=C1C(Cl)=C(NS(=O)(=O)c2ccc([N+](=O)[O-])cc2)C(=O)c2ccccc21 | 0% | . | 1% | 50µM* | . | -2 | 56µM* | 100µM* | 77µM*
Cc1c(C(=O)NCc2ccccc2Cl)sc2ncnc(NCC3CCCO3)c12 (stereo unspecified) | . | . | 1% | . | . | . | . | . | .

Compound activity as filed in PubChem.
